Source: PubChem
Most compounds without a hit are left out; they make up all but 6.7% or so of the library.
T cruzi growth-1: T. cruzi intracellular proliferation inhibitors, primary screen, cell-based, beta-gal Tulahuen parasites, NIH3T3 host, luminescence. T. cruzi beta-gal in NIH3T3, GalScreen luminescence, 90 h. inhibition, % at 8.34 µM. 5.9% of 77,000 active;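 active = mean inhibition above about 93%, with at least 55% of replicates each passing it, limit read from the data, passing the limit was not always enough; inconclusive = only one of those two conditions holds; inactive = neither condition holds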
C diff HTS: C. difficile growth inhibitors, primary screen, HTS. Clostridium difficile clinical isolate growth, OD600, 24 h; stronger effect = lower value. growth activity, negative = inhibition, % at 16 µg/mL (by protocol). 0.25% of 86,000 active. AID 1259249, 2017;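 active = mean growth activity at or below -80% and every replicate also at or below -80%; inconclusive = mean at or below -80% but some replicate above -80%; inactive = mean growth activity above -80%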
Pf Dd2 inh: P. falciparum Dd2 growth inhibitors, primary screen, SYBR Green fluorescence, single dose replicates; activity change, % at 10 µM; AID 1159554, 2015; 2.3% of 94,000 active; 72 h; stronger effect = lower value; in the data active = activity change below about -80%; inconclusive = no clear call, values can overlap the other calls
T cruzi growth-2: T. cruzi intracellular proliferation inhibitors, confirmation, cell-based, NIH3T3 host, beta-gal parasite, luminescence, cherry-pick | inhibition, % at 8.35 µM | 72% of 5,600 active | shares compounds with T cruzi growth-1 | T. cruzi beta-gal in NIH3T3, GalScreen luminescence, 90 h | AID 651739, 2012;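 active = mean replicate inhibition above about 95% and at least 55% of replicates individually reaching it, limit read from the data; inconclusive = only one of the two criteria is met; inactive = neither criterion is met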
T cruzi growth-3: inhibitors of intracellular T. cruzi replication, confirmation, NIH3T3 host cells, beta-gal parasites, cherry-pick, set 2; shares compounds with T cruzi growth-1; inhibition, % at 2.09 µM; T. cruzi beta-gal in NIH3T3, GalScreen luminescence, 90 h; AID 651740, 2012; 21% of 5,600 active;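 active = mean inhibition above about 95%, with at least 55% of replicates also reaching it, limit read from the data; inconclusive = meets just one of the two conditions; inactive = meets neither condition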
NIH3T3 tox: cytotoxicity in mouse NIH/3T3 fibroblasts, confirmation, cytotoxicity control for T. cruzi proliferation inhibitor project, cell-based, cherry-pick, single point; shares compounds with T cruzi growth-1; NIH/3T3 viability, CellTiter-Glo ATP luminescence, 90 h; cytotoxicity (signal decrease), % at 8.35 µM; 14% of 5,600 active; AID 651742, 2012;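 active = mean signal decrease across replicates above about 35% based on untreated-well scatter, with enough replicates individually passing, limit read from the data; inconclusive = no rule stated though some were filed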
NIH3T3 tox 2: NIH/3T3 fibroblast cytotoxicity, confirmation, cytotoxicity control, cell-based, cherry-pick, single point, set 2; NIH/3T3 viability, CellTiter-Glo ATP luminescence, 90 h; inhibition, % at 24.9 µM; shares compounds with T cruzi growth-1; 56% of 5,600 active;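 active = mean loss of cell viability signal at or above a set limit, and enough replicates individually reaching it; inconclusive = meets only the mean limit or only the replicate share; inactive = meets neither condition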
Of the large screens only hits and unclear results are named; the others gave an inactive call (follow-up assays come after a bar, where shown).

CN1c2ccc(-c3ccccc3F)cc2[C@H]2[C@H](CCN2S(=O)(=O)c2ccc(F)cc2)[C@H]1CO	T cruzi growth-1 102 | T cruzi growth-2 100 | T cruzi growth-3 inactive | NIH3T3 tox inactive | NIH3T3 tox 2 72
C[C@@H]1CN([C@@H](C)CO)C(=O)c2cccc(NC(=O)Nc3ccc(F)cc3)c2O[C@@H]1CN(C)Cc1ccc(Oc2ccccc2)cc1	none (no result: C diff HTS)
C[C@@H]1CN([C@@H](C)CO)C(=O)c2cc(NC(=O)c3ccncc3)ccc2O[C@@H](C)CCCCO[C@H]1CN(C)S(=O)(=O)c1ccccc1	none (no result: T cruzi growth-1)
Cc1ccc(S(=O)(=O)N[C@@H]2C=C[C@H](CC(=O)NCCCN(C)C)O[C@H]2CO)cc1	none
CCCNC(=O)C[C@H]1C[C@H]2c3cc(NC(=O)Nc4ccc(OC)cc4)ccc3O[C@H]2[C@H](CO)O1	none
CC(C)NC(=O)N(C)C[C@H]1Oc2ccc(NC(=O)Nc3ccccc3)cc2CC(=O)N([C@H](C)CO)C[C@@H]1C	none (no result: T cruzi growth-1)
C[C@@H]1CCCCO[C@H](CN(C)Cc2ccc3c(c2)OCO3)[C@H](C)CN([C@@H](C)CO)C(=O)c2cc(NC(=O)Nc3cccc4ccccc34)ccc2O1	T cruzi growth-1 116 | T cruzi growth-2 inactive | T cruzi growth-3 103 | NIH3T3 tox inactive | NIH3T3 tox 2 103
Cc1ccc(S(=O)(=O)N2CC[C@@H]3[C@H](CO)Nc4ccc(C#Cc5cccc(F)c5)cc4[C@@H]32)cc1	none
CNC[C@@H]1OCCCC[C@@H](C)Oc2ccc(NC(=O)Nc3ccc(F)cc3)cc2C(=O)N([C@@H](C)CO)C[C@@H]1C	none (no result: Pf Dd2 inh)
CCS(=O)(=O)N1CC2(C1)[C@H](c1ccccc1)[C@H](CO)N2C(=O)C1CCCC1	none (no result: T cruzi growth-1)
C[C@@H]1CCCCO[C@H](CN(C)C(=O)Nc2ccc(F)cc2)[C@@H](C)CN([C@@H](C)CO)C(=O)c2cc(NC(=O)Cc3ccccc3)ccc2O1	none
CC=Cc1ccc2n(c1=O)C[C@@H]1[C@@H](CO)[C@H](C(=O)N(C)C)[C@H]2N1CC1CCCC1 (mixture of isomers)	none (no result: T cruzi growth-1)
COc1ccc(NC(=O)N(C)C[C@@H]2Oc3ccc(NS(=O)(=O)c4cn(C)cn4)cc3C(=O)N([C@H](C)CO)C[C@@H]2C)cc1	none
COc1ccc(S(=O)(=O)Nc2ccc3c(c2)C(=O)N([C@H](C)CO)C[C@H](C)[C@@H](CN(C)S(=O)(=O)c2cccs2)OCCCC[C@@H](C)O3)cc1	none
C[C@@H](O)C#Cc1ccc2c(c1)O[C@H](CN(C)C(=O)C1CCC1)[C@@H](C)CN([C@@H](C)CO)S2(=O)=O	none
C[C@H]1CN([C@@H](C)CO)S(=O)(=O)c2ccc(C3=CCCCC3)cc2O[C@H]1CN(C)Cc1ccccc1F	none (no result: T cruzi growth-1)
COCC(=O)Nc1ccc2c(c1)[C@H]1C[C@@H](CC(=O)NC3CCCC3)O[C@@H](CO)[C@H]1O2	none (no result: T cruzi growth-1)
CC=Cc1ccc2n(c1=O)C[C@H]1[C@H](CO)[C@@H](C(=O)NCC3CC3)[C@@H]2N1Cc1ccncc1 (mixture of isomers)	none (no result: Pf Dd2 inh)
COc1ccccc1NC(=O)N1CC[C@@H]2[C@H]1c1cc(C#Cc3ccc(F)cc3)ccc1N(C)[C@@H]2CO	T cruzi growth-1 inconclusive | T cruzi growth-2 99 | T cruzi growth-3 111 | NIH3T3 tox inactive | NIH3T3 tox 2 inactive
C[C@@H]1CN([C@H](C)CO)S(=O)(=O)c2ccc(C3=CCCC3)cc2O[C@@H]1CN(C)Cc1ccncc1	none
N#C[C@@H]1[C@@H](c2ccc(-c3cncnc3)cc2)[C@H](CO)N1C(=O)Cc1ccccc1	none
C[C@@H]1CN([C@H](C)CO)S(=O)(=O)c2ccc(C#CCN(C)C)cc2O[C@H]1CN(C)S(=O)(=O)c1cccc(F)c1	none (no result: T cruzi growth-1)
COc1ccc(NC(=O)Nc2ccc3c(c2)C(=O)N([C@@H](C)CO)C[C@@H](C)[C@H](CN(C)C(=O)Nc2ccc(C(F)(F)F)cc2)OCCCC[C@H](C)O3)cc1	T cruzi growth-1 inconclusive | T cruzi growth-2 103 | T cruzi growth-3 100 | NIH3T3 tox inactive | NIH3T3 tox 2 inactive
C[C@@H]1CN([C@@H](C)CO)C(=O)c2cc(NS(=O)(=O)c3cccs3)ccc2O[C@@H](C)CCCCO[C@H]1CN(C)Cc1ccc(C(=O)O)cc1	none
C[C@H]1CCCCO[C@@H](CN(C)S(=O)(=O)c2ccc(F)cc2)[C@@H](C)CN([C@@H](C)CO)C(=O)c2cc(NC(=O)Nc3ccc(F)cc3)ccc2O1	T cruzi growth-1 96, Pf Dd2 inh inconclusive | T cruzi growth-2 105 | T cruzi growth-3 99 | NIH3T3 tox inactive | NIH3T3 tox 2 43
N#C[C@H]1[C@@H](c2ccc(C#CC3(O)CCCC3)cc2)[C@H](CO)N1C(=O)C1CCC1	T cruzi growth-1 99 | T cruzi growth-2 104 | T cruzi growth-3 inactive | NIH3T3 tox inactive | NIH3T3 tox 2 69
CCNC(=O)Nc1ccc2c(c1)C(=O)N(C)[C@H]1CC[C@H](CC(=O)Nc3ccc(C)cc3)O[C@@H]1CO2	none
C[C@@H]1CN([C@@H](C)CO)C(=O)Cc2cc(NS(=O)(=O)c3ccc(F)cc3)ccc2O[C@H]1CN(C)Cc1ccccc1	T cruzi growth-1 114.0 | T cruzi growth-2 111.5 | T cruzi growth-3 inactive | NIH3T3 tox inactive | NIH3T3 tox 2 inconclusive
C[C@@H]1CN([C@@H](C)CO)S(=O)(=O)c2ccc(/C=C/c3ccccc3)cc2O[C@@H]1CN(C)C(=O)NC1CCCC1	T cruzi growth-1 inconclusive | T cruzi growth-2 102 | T cruzi growth-3 inactive | NIH3T3 tox inactive | NIH3T3 tox 2 26
Cc1cccc(-c2ccc([C@H]3[C@@H](CO)N4CCCCN(S(=O)(=O)c5ccccc5C)C[C@@H]34)cc2)c1	T cruzi growth-1 111 | T cruzi growth-2 112 | T cruzi growth-3 inactive | NIH3T3 tox inactive | NIH3T3 tox 2 inactive
CN(C)C(=O)c1cccc(-c2ccc(C3[C@@H]4CN(Cc5ccc6c(c5)OCO6)C[C@H]3N4)cc2)c1 (stereo partly drawn)	none (no result: T cruzi growth-1)
Cc1cccc(-c2ccc([C@H]3[C@H]4CN(CCC(F)(F)F)CCCCN4[C@H]3CO)cc2)c1	T cruzi growth-1 inconclusive | T cruzi growth-2 103 | T cruzi growth-3 116 | NIH3T3 tox inactive | NIH3T3 tox 2 105
CCCNC(=O)[C@@H]1[C@@H](CO)[C@@H]2Cn3c(ccc(-c4ccccc4F)c3=O)[C@@H]2N1CCC	none
